Laboratory results reported in PubChem BioAssay AID1159580 (chemical genetic matrix, 2015).
Values joined by “and” are separate entries in the source; they are usually repeats but may differ in a detail not shown here. Identical values can stand only once. The whole screen tested about 5,500 compounds, of which about 2,000 (36%) were called active. About 18% were inconclusive and are not listed. Rule as the data show it: active = normalized growth mostly below about 0.91 (no sharp cut-off); inconclusive = no clear call, values can overlap the other calls; inactive = mostly above about 0.92. This is one part of the list.

Test: chemical genetic growth profiling, strain panel (AID 1159580);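 also: tested at 20 µM; growth read once vehicle control cultures reached saturation at 30 °C; 1 = growth at the plate median or of vehicle wells; lower values mean less growth of the strain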
Settings: S. cerevisiae deletion strains, growth OD

Measured: normalized growth

O=c1[nH]cnc2c1ncn2C1O[C@H](CO)[C@@H](O)[C@H]1O (stereo partly drawn)
inactive: locus YAL013W, strain DEP1, stronger effect = lower value 1.01 | locus YAL021C, strain ccr4, stronger effect = lower value 0.989 | locus YAL026C, strain drs2, stronger effect = lower value 1 | locus YAL030W, strain snc1, stronger effect = lower value 0.989 | locus YBL061C, strain skt5, stronger effect = lower value 0.995 | locus YBR009C, strain hhf1, stronger effect = lower value 1.02 | locus YBR021W, strain FUR4, stronger effect = lower value 1 | locus YBR023C, strain chs3, stronger effect = lower value 0.998 | locus YBR171W, strain sec66, stronger effect = lower value 0.978 | locus YBR229C, strain ROT2, stronger effect = lower value 1 | locus YBR231C, strain swc5, stronger effect = lower value 0.974 | locus YBR279W, strain paf1, stronger effect = lower value 0.986 | locus YCL011C, strain gbp2, stronger effect = lower value 1 | locus YCL016C, strain dcc1, stronger effect = lower value 1 | locus YCL029C, strain bik1, stronger effect = lower value 1.03 | locus YCL069W, strain vba3, stronger effect = lower value 0.995 | locus YCR088W, strain abp1, stronger effect = lower value 0.981 | locus YDL005C, strain med2, stronger effect = lower value 0.987 | locus YDL035C, strain GPR1, stronger effect = lower value 1.01 | locus YDL040C, strain nat1, stronger effect = lower value 0.986 | locus YDL074C, strain BRE1, stronger effect = lower value 1.01 | locus YDL101C, strain DUN1, stronger effect = lower value 1.01 | locus YDL134C, strain PPH21, stronger effect = lower value 1 | locus YDL185W, strain tfp1, stronger effect = lower value 1.04 | locus YDL192W, strain arf1, stronger effect = lower value 1.05 | locus YDR001C, strain nth1, stronger effect = lower value 0.986 | locus YDR069C, strain doa4, stronger effect = lower value 0.975 | locus YDR101C, strain arx1, stronger effect = lower value 1.05 | locus YDR137W, strain rgp1, stronger effect = lower value 1.01 | locus YDR159W, strain sac3, stronger effect = lower value 0.968 | locus YDR162C, strain NBP2, stronger effect = lower value 1.01 | locus YDR195W, strain ref2 0.958 | locus YDR297W, strain sur2, stronger effect = lower value 0.993 | locus YDR318W, strain mcm21, stronger effect = lower value 1.01 | locus YDR334W, strain swr1, stronger effect = lower value 0.974 | locus YDR335W, strain msn5, stronger effect = lower value 0.997 | locus YDR388W, stronger effect = lower value 1.03 | locus YDR392W, strain spt3, stronger effect = lower value 0.907 | locus YDR502C, strain sam2, stronger effect = lower value 1.02 | locus YEL003W, strain gim4, stronger effect = lower value 0.991 | locus YEL037C, strain rad23, stronger effect = lower value 0.987 | locus YEL061C, strain CIN8 (second series), stronger effect = lower value 0.989 | locus YEL061C, strain CIN8, stronger effect = lower value 1 | locus YER015W, strain faa2, stronger effect = lower value 0.982 | locus YER016W, strain bim1, stronger effect = lower value 0.989 | locus YER110C, stronger effect = lower value 1.03 | locus YER111C, strain swi4, stronger effect = lower value 0.996 | locus YER155C, strain BEM2 (second series), stronger effect = lower value 0.939 | locus YER155C, strain BEM2, stronger effect = lower value 1.01 | locus YER167W, strain BCK2, stronger effect = lower value 1 | locus YFR010W, strain ubp6, stronger effect = lower value 0.983 | locus YGL078C, strain dbp3, stronger effect = lower value 1.02 | locus YGL086W, strain mad1, stronger effect = lower value 1.01 | locus YGL167C, strain pmr1, stronger effect = lower value 0.978 | locus YGL173C, strain kem1, stronger effect = lower value 0.988 | locus YGL227W, strain vid30, stronger effect = lower value 0.98 | locus YGL240W, strain doc1, stronger effect = lower value 1 | locus YGL248W, strain PDE1, stronger effect = lower value 1.01 | locus YGL253W, strain hxk2, stronger effect = lower value 0.988 | locus YGR135W, strain pre9, stronger effect = lower value 0.998 | locus YGR252W, strain gcn5, stronger effect = lower value 0.981 | locus YHR013C, strain ard1, stronger effect = lower value 0.969 | locus YHR027C, strain rpn1, stronger effect = lower value 0.997 | locus YHR030C, strain SLT2, stronger effect = lower value 1 and 0.966 | locus YHR079C, strain IRE1 (second series), stronger effect = lower value 1.03 | locus YHR079C, strain IRE1, stronger effect = lower value 0.978 | locus YHR094C, strain hxt1, stronger effect = lower value 1.02 | locus YHR129C, strain ARP1, stronger effect = lower value 1 | locus YHR142W, strain chs7, stronger effect = lower value 1.02 | locus YHR200W, strain rpn10, stronger effect = lower value 1.03 | locus YIL066C, strain RNR3, stronger effect = lower value 1.01 | locus YIL073C, strain SPO22, stronger effect = lower value 1.12 | locus YIL125W, strain kgd1, stronger effect = lower value 1.02 | locus YIR030C, strain dcg1, stronger effect = lower value 1.04 | locus YJL092W, strain hpr5, stronger effect = lower value 0.998 | locus YJL095W, strain BCK1 (second series), stronger effect = lower value 0.987 | locus YJL095W, strain BCK1, stronger effect = lower value 1.02 and 0.981 | locus YJL115W, strain asf1, stronger effect = lower value 0.987 | locus YJL129C, strain trk1, stronger effect = lower value 0.994 | locus YJL134W, strain LCB3, stronger effect = lower value 1 | locus YJL154C, strain vps35, stronger effect = lower value 0.982 | locus YJL164C, strain tpk1, stronger effect = lower value 1.02 | locus YJL166W, strain qcr8, stronger effect = lower value 1.01 | locus YJL168C, strain set2, stronger effect = lower value 1.01 | locus YJL187C, strain SWE1 (second series), stronger effect = lower value 1 | locus YJL187C, strain SWE1, stronger effect = lower value 0.991 | locus YJR043C, strain POL32, stronger effect = lower value 1.01 | locus YJR066W, strain TOR1, stronger effect = lower value 0.925
